Activity calls are given as the source filed them.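 The calls were made as follows, unless noted: active = inhibition above 20% together with a positive visual image hit; inconclusive = visual image hit but inhibition not above 20%; inactive = no visual image hit.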
Columns and labels:
[1] = inhibitors of TNFa-induced NFkB p65 translocation, primary screen, imaging, HUVEC, MLSMR starter and 10KST1 sets (AID 438); details: HUVEC TNFa-induced p65 nuclear translocation; cell count: measured here: nuclei count (cytotoxicity indicator), at 2.08 µM; inhibition: at 2 µM, stronger effect = higher value, 0% TNFa-plus-vehicle, 100% no-TNFa wells;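 also: compound added about 3h40 before a 20 min TNFalpha stimulation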;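 as to inhibition: signal is the nuclear over cytoplasmic p65 intensity ratio per well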
[2] = inhibitors of mutant huntingtin aggregation, primary screen, imaging, exon1htt(103Q)mCFP cells, high-content imaging (AID 483;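 active = visual image review flags a hit and inhibition of aggregation exceeds 20%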;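 also: compound exposure lasted 3 days before fixation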;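 as to nuclei count: percent of the per-plate median nuclei count of sample wells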); details: exon1htt(103Q)mCFP cell line, aggregate imaging, at 2 µM; inhibition of aggregation: stronger effect = higher value; nuclei count: measured here: cell count, toxicity
[3] = inhibitors of E-selectin induction by TNFa, primary screen, imaging, HUVEC, immunofluorescence, MLSMR starter and 10KST1 sets (AID 487;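 active = visually confirmed hit in the image check and inhibition above 20%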;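 as to inhibition: signal is fraction of cell area covered by stained E-selectin grains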;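 as to nuclei count: 100% = median nuclei count of all wells on the same plate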); details: HUVEC TNFalpha-induced E-selectin immunofluorescence imaging, at 2 µM; inhibition: stronger effect = higher value; nuclei count: measured here: cell number, toxicity
[4] = biological target: Voltage-gated potassium channel subunit beta-2 (Rattus norvegicus) (UniProt P62483); test: KvBeta enzyme negative modulators, primary screen, biochemical, NADPH fluorescence (AID 622;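 active = fluorescence slope higher than the sample average by over 3 SD, cut at about -0.22 in these data, passing the limit was not always enough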;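 also: slope of raw intensity against log time taken from 70 to 1610 s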); details: recombinant KvBeta, 4-cyanobenzaldehyde reduction, at 10 µM, stronger effect = higher value
Voltage-gated potassium channel subunit beta-2 (Rattus norvegicus), sequence (P62483 whole entry, looked up): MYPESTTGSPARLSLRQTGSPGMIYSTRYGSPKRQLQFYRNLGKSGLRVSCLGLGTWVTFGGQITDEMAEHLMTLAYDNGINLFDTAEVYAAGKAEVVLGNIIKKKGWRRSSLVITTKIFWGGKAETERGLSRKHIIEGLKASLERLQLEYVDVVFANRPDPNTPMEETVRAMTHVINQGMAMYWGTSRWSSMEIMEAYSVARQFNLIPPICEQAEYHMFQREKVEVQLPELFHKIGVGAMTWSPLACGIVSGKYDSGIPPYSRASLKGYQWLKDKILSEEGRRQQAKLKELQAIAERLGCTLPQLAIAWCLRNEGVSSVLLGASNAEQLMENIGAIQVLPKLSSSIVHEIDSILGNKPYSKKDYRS

[5] = biological target: Voltage-gated potassium channel subunit beta-2 (Rattus norvegicus) (UniProt P62483); test: KvBeta positive modulators, primary screen, biochemical, NADPH fluorescence (AID 623;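 active = NADPH fluorescence slope more negative than the mean of all samples by about 3 SD, 99.7% confidence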;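 also: fluorescence intensity change per second fitted from 20 to 320 s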); details: Recombinant KvBeta, NADPH fluorescence decrease slope, 10 min; at 10 µM; stronger effect = lower value
[6] = biological target: Alpha-2C adrenergic receptor (Homo sapiens) (UniProt P18825); test: modulators of alpha2C/GIRK thallium flux, primary screen, cell-based, HEK293 alpha2C/GIRK1/2 (AID 624;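 active = fluorescence slope after compound addition differing from the mean of all screened samples at 99.7% confidence, in either direction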;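 also: slope of fluorescence ratio to pre-addition baseline per second over 15 to 24 s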); details: thallium flux BTC fluorescence, at 10 µM, actives lie on both sides
Alpha-2C adrenergic receptor (Homo sapiens), sequence (P18825 whole entry, looked up): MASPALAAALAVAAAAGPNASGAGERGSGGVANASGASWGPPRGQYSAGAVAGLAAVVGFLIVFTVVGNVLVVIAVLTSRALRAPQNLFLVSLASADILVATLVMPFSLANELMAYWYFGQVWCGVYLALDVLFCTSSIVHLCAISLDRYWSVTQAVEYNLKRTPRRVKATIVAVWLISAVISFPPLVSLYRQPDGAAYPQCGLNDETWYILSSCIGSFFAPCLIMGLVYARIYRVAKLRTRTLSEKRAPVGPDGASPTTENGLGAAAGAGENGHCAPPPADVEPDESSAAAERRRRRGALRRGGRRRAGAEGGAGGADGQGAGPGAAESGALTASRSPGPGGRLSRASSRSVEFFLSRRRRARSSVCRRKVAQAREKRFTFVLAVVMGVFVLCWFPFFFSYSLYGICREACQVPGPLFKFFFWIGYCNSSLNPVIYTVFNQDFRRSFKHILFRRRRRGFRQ

[7] = inhibitors of Sendai virus-induced IRF3 signaling, primary screen, TLR/RLR signaling modifier project, cell-based, Sendai virus stimulus, luciferase, 10K MLSCN set (AID 602276;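 active = inhibition at or above 50% at 10 µM; inactive = inhibition below 50%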;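 also: firefly luciferase from ISG56 promoter only with Renilla not read in this screen; 0% = Sendai virus plus DMSO and 100% = medium plus DMSO without virus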); details: HEK293 RL24 IRF3 luciferase reporter, at 10 µM, stronger effect = higher value
[8] = inhibitors of poly I:C-induced TLR3 signaling, primary screen, cell-based, poly I:C stimulus, luciferase, 10K MLSCN set (AID 602277;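 active = inhibition of the reporter signal at or above 50%; inactive = inhibition below 50%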); details: HEK293-TLR3 RL24 IRF3 luciferase reporter, at 10 µM, stronger effect = higher value
[9] = DUSP6 inhibitors restoring Erk phosphorylation by chemical complementation, primary imaging in DUSP6-transfected HeLa (AID 609;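 active = compounds giving at least 50% inhibition in the cell-based MKP-3 phosphatase rescue imaging test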;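 as to inhibition: phospho-Erk level distribution per well compared with pooled transfected vehicle control wells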); details: HeLa MKP-3 transfected, phospho-Erk imaging KS statistic, at 10 µM, cells stimulated with TPA for 15 min
[10] = biological target: Dual specificity protein phosphatase 6 (Homo sapiens) (UniProt Q16828); test: as above; details: HeLa MKP-3 transfected, phospho-Erk imaging KS statistic; at 10 µM; stronger effect = higher value; cells stimulated with TPA for 15 min
Dual specificity protein phosphatase 6 (Homo sapiens), sequence (Q16828 whole entry, looked up): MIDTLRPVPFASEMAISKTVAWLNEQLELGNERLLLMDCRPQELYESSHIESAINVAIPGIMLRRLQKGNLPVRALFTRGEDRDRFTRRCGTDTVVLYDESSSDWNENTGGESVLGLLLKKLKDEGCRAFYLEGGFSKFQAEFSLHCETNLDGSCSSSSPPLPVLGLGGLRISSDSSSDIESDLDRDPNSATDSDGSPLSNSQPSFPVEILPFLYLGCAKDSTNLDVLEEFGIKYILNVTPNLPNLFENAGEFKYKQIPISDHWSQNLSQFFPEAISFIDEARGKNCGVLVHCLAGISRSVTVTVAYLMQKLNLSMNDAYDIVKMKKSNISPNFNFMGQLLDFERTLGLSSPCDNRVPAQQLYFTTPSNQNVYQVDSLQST

[11] = biological target: Muscarinic acetylcholine receptor M4 (Homo sapiens) (UniProt P08173); test: compounds altering M4/GIRK thallium flux, either direction, primary screen, M4 allosteric agonist project, cell-based, HEK293 M4/GIRK, BTC-AM (AID 625;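 active = fluorescence slope after compound addition differing from the mean of all tested samples at 99.7% confidence, mostly higher but some lower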;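 also: thallium influx through GIRK channels coupled to M4 in HEK293 cells with BTC-AM dye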); details: at 10 µM, actives lie on both sides
Muscarinic acetylcholine receptor M4 (Homo sapiens), sequence (P08173 whole entry, looked up): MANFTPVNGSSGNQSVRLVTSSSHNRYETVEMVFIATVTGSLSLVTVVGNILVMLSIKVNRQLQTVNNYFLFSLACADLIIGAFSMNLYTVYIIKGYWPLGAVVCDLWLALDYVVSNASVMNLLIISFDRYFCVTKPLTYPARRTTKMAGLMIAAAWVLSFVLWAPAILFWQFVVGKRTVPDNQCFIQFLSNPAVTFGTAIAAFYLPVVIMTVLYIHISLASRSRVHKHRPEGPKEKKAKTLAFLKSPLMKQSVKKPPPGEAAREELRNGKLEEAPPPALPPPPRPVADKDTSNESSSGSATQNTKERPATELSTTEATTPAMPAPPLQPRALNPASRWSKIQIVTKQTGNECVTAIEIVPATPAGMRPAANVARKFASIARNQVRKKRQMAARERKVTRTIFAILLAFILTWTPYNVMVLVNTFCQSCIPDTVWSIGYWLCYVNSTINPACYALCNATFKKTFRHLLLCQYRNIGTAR

[12] = inhibitors of larval lipid processing in zebrafish, primary screen, whole organism, PED6 fluorescence, gall bladder and intestine (AID 686;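 active = a full or partial loss of lipid-probe fluorescence in the fish gall bladder, intestine or both, judged by eye; inactive = no fluorescence loss, or compound toxic to the fish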;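 also: larvae 5 to 7 days old with five fish per well; signal comes from phospholipase A2 cleavage of quenched PED6 carried via bile; overnight exposure to compound and PED6 before scoring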); details: Zebrafish larvae PED6 lipid processing, fluorescence scoring; screened at 20 µM (by protocol)
[13] = inhibitors of Chlamydomonas gravitaxis, primary screen, whole organism, Chlamydomonas reinhardtii, WT vs cilia-less mutant, absorbance, 96-well (AID 463189;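 active = inhibition at or above 50% relative to wild type and mutant plate controls; inactive = inhibition below 50%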;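 also: 0% = wild type cc124 cells in DMSO and 100% = ciliumless bld1 mutant cells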); details: OD600 absorbance, 2 days, at 10 µM, stronger effect = higher value
[14] = measured here: cell density z-score
[15] = measured here: nuclear c-Myc green intensity z-score
[16] = measured here: nuclear pErk red intensity z-score, stronger effect = higher value

Compound	cell count [1]	inhibition [1]	inhibition of aggregation [2]	nuclei count [2] [%]	inhibition [3]	nuclei count [3] [%]	fluorescence slope [4]	NADPH fluorescence slope [5]	slope [6]	inhibition [7]	inhibition [8]	z-score [9, 14]	z-score [9, 15]	z-score [9, 16]	inhibition [10]	fluorescence slope [11]	outcome [12]	inhibition [13]
O=C(NCc1ccco1)c1cc2cc3ccc(Cl)cc3nc2o1	198	-4.9% (inactive)	12.7% (inactive)	105	-23.3% (inactive)	118	-0.489 (inactive)	-3.4e-05 (inactive)	0.00854 (inactive)	-5.73% (inactive)	-43.3% (inactive)	–	–	–	–	–	–	–
CN(C)c1cccc2c(S(=O)(=O)Nc3ccccn3)cccc12	679	11.1% (inactive)	11.7% (inactive)	101	22.1% (inactive)	86.9	-0.318 (inactive)	-1.7e-05 (inactive)	0.00542 (inactive)	11.3% (inactive)	19.3% (inactive)	–	–	–	–	–	–	–
O=C(O)CC(NC(=O)c1ccccc1NC(=O)c1ccccc1)C(=O)O (centres undefined)	284	-0.3% (inactive)	8.8% (inactive)	111	22.6% (inactive)	90	-0.403 (inactive)	1.9e-05 (inactive)	0.00592 (inactive)	-6.91% (inactive)	-15.2% (inactive)	–	–	–	–	–	–	–
COc1ccc(-c2nc3n(n2)C(=O)CC(c2ccco2)S3)cc1 (centres undefined)	666	-10.3% (inactive)	–	–	–	135	-0.466 (inactive)	-5.1e-05 (inactive)	–	–	–	-1.15	-1.31	-2.71	-11.5% (inactive)	0.00655 (inactive)	inactive	-9.22% (inactive)
C=CCn1c(-c2ccc(OC)c(OC)c2)n[nH]c1=S	515	-3.9% (inactive)	–	–	9.4% (inactive)	150	-0.338 (inactive)	-3.6e-05 (inactive)	–	–	–	0.455	-1.23	-0.521	5.95% (inactive)	0.00705 (inactive)	inactive	30.5% (inactive)
CCOC(=O)N1CCN(C(=O)c2ccc3c(SCC(=O)O)c4c(nc3c2)CCCC4)CC1	819	-5.2% (inactive)	14.8% (inactive)	100	-74.3% (inactive)	137	-0.542 (inactive)	7.3e-06 (inactive)	0.00656 (inactive)	9.84% (inactive)	21.6% (inactive)	–	–	–	–	–	–	–
Cc1ccc(S(=O)(=O)NCC(=O)N(CC(=O)NC2CCCCC2)Cc2ccco2)cc1	294	8.1% (inactive)	12.7% (inactive)	97.1	-54.4% (inactive)	110	-0.431 (inactive)	-4.7e-05 (inactive)	0.00754 (inactive)	8.19% (inactive)	20% (inactive)	–	–	–	–	–	–	–
COc1ccc2[nH]c(=O)c(CN(C(=O)c3ccncc3)C(C)C)cc2c1	438	-6.2% (inactive)	4.6% (inactive)	120	-13% (inactive)	147	-0.448 (inactive)	-5.5e-05 (inactive)	0.00387 (inactive)	8.68% (inactive)	37.7% (inactive)	–	–	–	–	–	–	–
O=C1N2c3ccccc3CCc3cccc(c32)C1(O)C(F)(F)F (centres undefined)	747	4.7% (inactive)	0.2% (inactive)	82.6	-28% (inactive)	86.8	-0.641 (inactive)	1.4e-06 (inactive)	0.00675 (inactive)	17.9% (inactive)	12.7% (inactive)	–	–	–	–	–	–	–
CCOC(=O)N1CCN(C(=O)CSc2nnc(-c3cccc(Cl)c3)o2)CC1	543	11.7% (inactive)	-117% (inactive)	10.5	-3.2% (inactive)	96	-0.494 (inactive)	-0.000158 (inactive)	0.00621 (inactive)	0.178% (inactive)	18.7% (inactive)	–	–	–	–	–	–	–
CCc1cccc(NC(=O)CCc2nc(-c3cccs3)no2)c1	681	11.3% (inactive)	-7.6% (inactive)	106	7.6% (inactive)	114	-0.531 (inactive)	-2.7e-05 (inactive)	0.00567 (inactive)	-5.35% (inactive)	18.5% (inactive)	–	–	–	–	–	–	–

— PubChem BioAssay
